Source: PubChem (Broad Institute)
In the library only some 6.8% were active in any assay of this set; here they are far more common.
C diff growth = C. difficile growth inhibitors, primary screen, HTS. Clostridium difficile clinical isolate growth, OD600, 24 h; hits give low values. growth activity, negative = inhibition, % at 16 µg/mL (by protocol). 0.25% of 86,000 active. AID 1259249, 2017;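 active means mean growth activity at or below -80% and every replicate also at or below -80%; inconclusive means mean at or below -80% but some replicate above -80%; inactive means mean growth activity above -80%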;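 further: 0% = DMSO wells and -100% = levofloxacin 16 µg/mL wells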
T cruzi growth-1 = T. cruzi intracellular proliferation inhibitors, primary screen, cell-based, beta-gal Tulahuen parasites, NIH3T3 host, luminescence | T. cruzi beta-gal in NIH3T3, GalScreen luminescence, 90 h | inhibition, % at 8.34 µM | 5.9% of 77,000 active;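 active means mean inhibition above about 93%, with at least 55% of replicates each passing it, limit read from the data, passing the limit was not always enough; inconclusive means only one of those two conditions holds; inactive means neither condition holds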
Pf Dd2 inh = P. falciparum Dd2 growth inhibitors, primary screen, SYBR Green fluorescence, single dose replicates | 72 h; hits give low values | activity change, % at 10 µM | 2.3% of 94,000 active; in the data active means activity change below about -80%; inconclusive means no clear call, values can overlap the other calls
T cruzi growth-2 = T. cruzi intracellular proliferation inhibitors, confirmation, cell-based, NIH3T3 host, beta-gal parasite, luminescence, cherry-pick. AID 651739, 2012. T. cruzi beta-gal in NIH3T3, GalScreen luminescence, 90 h. shares compounds with T cruzi growth-1. 72% of 5,600 active. inhibition, % at 8.35 µM;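 active means mean replicate inhibition above about 95% and at least 55% of replicates individually reaching it, limit read from the data; inconclusive means only one of the two criteria is met; inactive means neither criterion is met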
T cruzi growth-3 = inhibitors of intracellular T. cruzi replication, confirmation, NIH3T3 host cells, beta-gal parasites, cherry-pick, set 2; shares compounds with T cruzi growth-1; 21% of 5,600 active; T. cruzi beta-gal in NIH3T3, GalScreen luminescence, 90 h; AID 651740, 2012; inhibition, % at 2.09 µM;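 active means mean inhibition above about 95%, with at least 55% of replicates also reaching it, limit read from the data; inconclusive means meets just one of the two conditions; inactive means meets neither condition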;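 further: plate controls were neutral control median for no effect and positive control median for full effect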
3T3 cytotox = cytotoxicity in mouse NIH/3T3 fibroblasts, confirmation, cytotoxicity control for T. cruzi proliferation inhibitor project, cell-based, cherry-pick, single point; shares compounds with T cruzi growth-1; NIH/3T3 viability, CellTiter-Glo ATP luminescence, 90 h; cytotoxicity (signal decrease), % at 8.35 µM; 14% of 5,600 active; AID 651742, 2012;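 active means mean signal decrease across replicates above about 35% based on untreated-well scatter, with enough replicates individually passing, limit read from the data; inconclusive means no rule stated though some were filed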;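 further: 0% = median of neutral control wells and 100% = median of positive control wells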
NIH3T3 tox 2 = NIH/3T3 fibroblast cytotoxicity, confirmation, cytotoxicity control, cell-based, cherry-pick, single point, set 2 | shares compounds with T cruzi growth-1 | AID 651744, 2012 | 56% of 5,600 active | inhibition, % at 24.9 µM | NIH/3T3 viability, CellTiter-Glo ATP luminescence, 90 h;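 active means mean loss of cell viability signal at or above a set limit, and enough replicates individually reaching it; inconclusive means meets only the mean limit or only the replicate share; inactive means meets neither condition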;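 further: 0% = median of neutral control wells and 100% = median of positive control wells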
Active calls of the source: *; u = inconclusive; x = no result shown.

SMILES	C diff growth	T cruzi growth-1	Pf Dd2 inh	T cruzi growth-2	T cruzi growth-3	3T3 cytotox	NIH3T3 tox 2
Cc1noc(C)c1NC(=O)N(C)C[C@H]1Oc2c(NC(=O)Nc3ccccc3)cccc2C(=O)N([C@H](C)CO)C[C@H]1C	x	21	12	x	x	x	x
C/C=C/c1ccc2c(c1)O[C@@H](CN(C)C(=O)c1ccc3c(c1)OCO3)[C@H](C)CN([C@H](C)CO)S2(=O)=O	1	11	-52	x	x	x	x
CS(=O)(=O)N1CCCCN2[C@H](CO)[C@H](c3ccc(C#Cc4ccccn4)cc3)[C@@H]2C1	-4	113*	-8	89	48	0	12
C/C=C/c1ccc2c(c1)O[C@H](CN(C)Cc1ccc(F)cc1)[C@H](C)CN([C@H](C)CO)S2(=O)=O	-3	u	-27	107*	63	15	104*
Cc1ccc(S(=O)(=O)N(C)C[C@H]2OCCCC[C@@H](C)Oc3ccc(NS(=O)(=O)c4ccc(Cl)cc4)cc3C(=O)N([C@H](C)CO)C[C@@H]2C)cc1	-3	76	-27	x	x	x	x
C[C@H]1CCCCO[C@H](CN(C)C(=O)Nc2ccc(F)cc2)[C@@H](C)CN([C@@H](C)CO)C(=O)c2cc(NC(=O)Nc3cccc4ccccc34)ccc2O1	-1	117*	-46	113*	93	-17	-18
COc1cccc(C(=O)Nc2ccc3c(c2)C(=O)N(C)[C@H]2CC[C@@H](CC(=O)NCc4ccc(F)cc4)O[C@@H]2CO3)c1	4	41	-26	x	x	x	x
C[C@@H]1CN([C@H](C)CO)C(=O)Cc2cc(NC(=O)CCCCCC(=O)Nc3ccccc3N)ccc2O[C@@H]1CN(C)Cc1ccc(-c2ccccc2)cc1	4	75	-44	x	x	x	x
C[C@@H]1CCCCO[C@H](CN(C)Cc2ccc(C(=O)Nc3ccccc3N)cc2)[C@@H](C)CN([C@H](C)CO)C(=O)c2cc(NS(=O)(=O)c3cn(C)cn3)ccc2O1	11	-8	-11	x	x	x	x
CO[C@@H]1CN(C)C(=O)c2ccc(NS(=O)(=O)c3ccc(C)cc3)cc2OC[C@H](C)N(C(=O)NC(C)C)C[C@@H]1C	x	-1	x	x	x	x	x
CCC(=O)N1C[C@H](C)[C@@H](OC)CN(C)C(=O)c2ccc(NC(=O)c3ccccc3)cc2OC[C@H]1C	x	46	-17	x	x	x	x
CN1C(=O)c2cc(NC(=O)c3cccc(C(F)(F)F)c3)ccc2OC[C@@H]2O[C@H](CC(=O)NCCN3CCCC3)CC[C@@H]21	-8	98*	0	99*	82	-6	7
C[C@H](CO)N1C[C@H](C)[C@@H](CN(C)Cc2ccccn2)Oc2cc(C#C[C@@H](C)O)ccc2S1(=O)=O	6	-8	-28	x	x	x	x
C[C@H]1CN([C@@H](C)CO)C(=O)c2cccc(NC(=O)c3ccncc3)c2O[C@H]1CN(C)Cc1ccc(C(F)(F)F)cc1	6	94	4	x	x	x	x
C[C@@H]1CN([C@@H](C)CO)C(=O)Cc2cc(NS(=O)(=O)c3cn(C)cn3)ccc2O[C@@H]1CN(C)CC1CC1	-3	12	5	x	x	x	x
O=C(Nc1ccc(-c2ccccc2)cc1)[C@@H]1[C@@H](CO)[C@@H]2Cn3c(cccc3=O)[C@@H]2N1CC1CCOCC1	-3	69	-14	x	x	x	x
O=C(C1CCCC1)N1CCCCN2[C@H](CO)[C@@H](c3ccc(C#CC4(O)CCCC4)cc3)[C@H]2C1	-1	104*	-13	-5	20	6	19
O=C(Nc1ccccc1F)N1CCCCN2[C@H](CO)[C@H](c3ccc(/C=C/c4ccccc4)cc3)[C@H]2C1	-77	82	-72	x	x	x	x
COc1ccccc1CN1CC[C@@H]2[C@H]1c1cc(C#Cc3ccccc3)ccc1N[C@@H]2CO	-72	-10	-32	x	x	x	x
C[C@H](CO)N1C[C@H](C)[C@H](CN(C)C(=O)NC2CCCCC2)Oc2ccc(NC(=O)NC3CCCCC3)cc2CC1=O	-5	4	10	x	x	x	x
